# TDP1 cell CPT: qHTS for Inhibitors of human tyrosyl-DNA phosphodiesterase 1 (TDP1): qHTS in cells in presence of CPT | chicken DT40 Tdp1-/-;hTDP1 cells + 20 nM CPT, ATP luminescence, 48 h | Potency, µM (series often up to 46.2 µM), without a hit: top-dose activity change, negative = growth inhibition, most hits filed as inhibitors | hit rate 12% among 420,000 | AID 686979, 2013; also: potency is read from the fitted curve at half-maximal effect; nearly all actives have a fitted effect of over 55% in size
#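 Cell growth measured by CellTiter-Glo luminescence after a minimum 48 h, 37 C compound exposure with 20 nM CPT in Tdp1-knockout DT40 cells stably expressing hTDP1, seeded 400/well; qHTS titration format.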
# TDP1 cell noCPT: qHTS for Inhibitors of human tyrosyl-DNA phosphodiesterase 1 (TDP1): qHTS in cells in absence of CPT; hit rate 15% among 420,000; Potency, µM (series often up to 46.2 µM), inactives show at the top dose activity change, negative = growth inhibition, usual class: inhibitors; DT40 Tdp1-/- hTDP1 cells, no CPT, ATP luminescence, 48 h; also: potency is read from the fitted curve at half-maximal effect; nearly all actives have a fitted effect of over 55% in size
#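 DT40 Tdp1-/-;hTDP1 cells, no CPT (DMSO vehicle only), 400 cells/well; compounds pin-transferred; ≥48 hr, 37 °C; CellTiter-Glo 30 min RT dark, luminescence read.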
# ELG1 repair inh: qHTS screen for small molecules that inhibit ELG1-dependent DNA repair in human embryonic kidney (HEK293T) cells expressing luciferase-tagged ELG1. HEK293T ELG1-luciferase reporter, luminescence, 16 h; DNA damage induced by 5-fluorouridine. Potency, µM (series often up to 46.1 µM), for the others: at the highest dose activity change, negative = inhibition, actives largely listed as inhibitors. hit rate 2.3% among 330,000; also: potency is read from the fitted curve at half-maximal effect; nearly all actives have a fitted effect of over 55% in size
#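 Reporter activity after DNA damage by 5-fluorouridine is monitored. Compound-treated cells incubate 16 hr at 37 °C, then ONE-Glo is added for 30 min before luminescence reading.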
# IL1B secr inh: qHTS for Inhibitors of Inflammasome Signaling: IL-1-beta AlphaLISA Primary Screen | THP-1 LPS/ATP IL-1B secretion, AlphaLISA, 16 h; hits give low values | activity change, % at 57.5 µM | hit rate 4.7% among 360,000 | AID 743279, 2014; in the data active = activity change below about -50%; inconclusive = mostly about -30% to -49%
#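 Secreted IL-1B measured by AlphaLISA bead assay after 16 h compound exposure of THP-1 cells; compounds (final up to 57.5 uM) added 1 h before LPS (250 ng/mL) and ATP (1.25 mM) stimulation; lower signal means less secretion.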
# HT1080NT lethal: qHTS for induction of synthetic lethality in tumor cells producing 2HG: qHTS for the HT-1080-NT fibrosarcoma cell line; Potency, µM (highest dose often 46.1 µM), for inactives: top-dose activity, negative = less viability, hits mostly cytotoxic; HT-1080-NT fibrosarcoma viability, CellTiter-Glo ATP luminescence, 48 h; hit rate 1.6% among 360,000;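 also: NT is the 2HG producing partner of a matched IDH1 knockdown line; potency is read from the fitted curve at half-maximal effect; 0% = DMSO-treated cells and -100% = media-only wells without cells; nearly all actives have a fitted effect of over 55% in size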
#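 HT-1080-NT; 750 cells/well; 5% FBS RPMI; 48 h compound, 37 degrees C; CellTiter-Glo luminescence; curve fitting and curve-class assignment.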
# HT1080 IDH1KD tx: qHTS for induction of synthetic lethality in tumor cells producing 2HG: qHTS for the HT-1080-IDH1KD cell line; HT-1080 IDH1 knockdown viability, ATP luminescence, 48 h; Potency, µM (series often up to 46.1 µM), inactives show at the top dose activity, negative = toxicity, usual class: cytotoxic; hit rate 2% among 360,000; AID 686971, 2013;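 also: potency is read from the fitted curve at half-maximal effect; 0% = DMSO wells and -100% = cell-free medium wells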
#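 After a 2 h attachment period, IDH1KD HT-1080 cells took pin-transferred compound for 48 h at 37 °C; ATP-based luminescence after 10 min room-temperature reagent incubation reported viability.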
# * hit, by the source's call; i = inactive; ? = inconclusive; · = not tested or not shown; ! = not active in a repeat; [ ] = dose if it differs, or a comment. Rows were chosen to be rich in hits. Some 19% of all compounds tested hit in one or more screens of this group. Unless noted, calls follow the shape of the dose curve; as a rule, active = well fitted curve in the direction sought with a large enough effect; inconclusive = small, poorly fitted or top-dose-only effect, or another doubt; inactive = no such curve, though single readings can be large; an effect the other way counts as inactive or inconclusive. Unless noted, % is scaled to controls: 0 for no effect and ±100 for the full control effect.
SMILES,TDP1 cell CPT,TDP1 cell noCPT,ELG1 repair inh,IL1B secr inh,HT1080NT lethal,HT1080 IDH1KD tx
COc1ccc(CN(C(=O)c2oc3ccc(F)cc3c2C)C2CCS(=O)(=O)C2)cc1 (stereo unspecified),?,?,?,i,0%,-13%
N#CC1=C(N)C(C#N)(C#N)C2(C(=O)Nc3ccccc32)C2CCCC=C12 (stereo unspecified),-20%,-26%,2%,-53*,?,-19%[9.24 µM]
CCCCOc1ccc(CSC2=NCCN2)cc1[N+](=O)[O-],18µM*,21µM*,15%,-99*,?,-22%
CC(C)Oc1ccc(S(=O)(=O)N2CCOCC2)cc1NC(=O)C1=COCCO1,-2%,?,12%,-9,-2%,-8%
C[C@]12CCC(=O)C=C1CCC1C2C(O)C[C@]2(C)C1CC[C@]2(O)C(=O)COC(=O)CCC(=O)O (stereo partly specified),4%,-7%,·,·,·,·
CC1(C)Cc2ccccc2C(NNC(=O)c2ccccn2)=N1,18µM*,21µM*,?,75,-28%,?
Cc1cn([C@H]2C[C@H](O)[C@@H](/C=C/C(=O)NCCc3ccc4c(c3)OCO4)O2)c(=O)[nH]c1=O,1%,7%,·,-10,14%,25%
CCOc1ccc(C(=O)CCN2CCCCC2)cc1,21µM*,?,-4%,-6,?,-22%
CC(C(=O)N/N=C/c1ccc(N(C)C)c(Br)c1)N(c1ccccc1)S(C)(=O)=O (stereo unspecified),?,9.2µM*,2%,-7,-12%,4%[9.24 µM]
C=CCOc1ccc(C(c2c(C(=O)O)[nH]c3ccccc23)c2c(C(=O)O)[nH]c3ccccc23)cc1,12%,-8%,4%,39,-6%,0%
COc1ccc2c(c1)c1c(c(=O)n(Cc3ccccc3)c(=O)n1CC(=O)NCc1ccccc1)n2C,-13%,-11%,·,·,·,·
C=C1[C@H](CO)[C@@H](O)C[C@@H]1n1cnc2c(=O)[nH]c(N)nc21,0.0084µM*,0.0053µM*,·,·,·,·
Cc1cc(F)ccc1-c1cc(C(=O)NC(C)C)[nH]n1,-23%,-20%,·,-16,?,16%
Cc1cccc(NC(=O)c2cccc([N+](=O)[O-])c2O)c1C,16µM*,13µM*,·,5,?,?
CCCCCCCCCCCCCCCC[N+](C)(C)CC,1µM*,0.52µM*!,-22%,-1,16µM*,16µM*
Cc1cccc2c(=O)c(C(=O)NCCc3ccccc3)c[nH]c12,-17%,?,?,10,?,?
CC(C)c1ccc(CN2CCN(C(=O)CSc3nnnn3C3CC3)CC2)cc1,?,12µM*,7%,?,?,-4%
COc1cc(OC)c(NC(=S)Nc2cccc(C)c2)cc1Cl,-27%,9.2µM*,4%,-12,-4%,-1%
Cn1ccc2c(N(Cc3ccccc3)Cc3ccccc3)cc3c(c21)C1CCC3O1 (stereo unspecified),?,18µM*,·,0,-19%,-16%
Cc1ccccc1-c1cccc([C@@H]2C[C@H]3CN(Cc4cccnc4)C(=O)[C@]34CCCN24)c1,23µM*,18µM*,1%,0,-6%,-24%
CC(C)Cc1nn2c(=O)cc(COC(=O)c3cccc(NC(=O)CCc4ccccc4)c3)nc2s1,-18%,-9%,·,·,·,·

# Screens deposited in PubChem BioAssay by National Center for Advancing Translational Sciences (NCATS).
